Laboratory results taken from the supplement of paper PMC13380429.

tested on: Vero E6 infected with SARS-CoV-2; test: SARS-CoV-2 infection rate relative to infected DMSO; higher = more infection, active = 60 or less; conditions: 24 h

| SMILES | SARS-CoV-2 infection rate |
| --- | --- |
| CCc1cccc(N(C)C(=N)Nc2cccc3ccccc23)c1 [aptiganel] (10 µM) | 104% (inactive) |
| COc1ccc2c3c1O[C@H]1C[C@@H](O)C=C[C@@]31CCN(C)C2 [galantamine] (10 µM) | 102% (inactive) |
| CN[C@@H](C)C(=O)N[C@H]1CCCC[C@H]2CC[C@@H](C(=O)N[C@@H](c3ccccc3)c3cn(CCCCc4ccc(CCCCn5cc([C@@H](NC(=O)[C@@H]6CC[C@@H]7CCCC[C@H](NC(=O)[C@H](C)NC)C(=O)N76)c6ccccc6)nn5)cc4)nn3)N2C1=O (10 µM) | 98% (inactive) |
| COc1cc(/C=C(\C#N)C(N)=O)cc(CSc2nc3ccccc3s2)c1O [tyrphostin-AG-825] (10 µM) | 108% (inactive) |
| C[C@]12C=CC(=O)C=C1CC[C@@H]1[C@@H]2C(=O)C[C@@]2(C)[C@H]1CC[C@]2(O)C(=O)CO [prednisone] (10 µM) | 108% (inactive) |
| CC[C@H]1OC(=O)[C@@](C)(F)C(=O)[C@H](C)[C@@H](O[C@@H]2O[C@H](C)C[C@H](N(C)C)[C@H]2O)[C@](C)(OC)C[C@@H](C)C(=O)[C@H](C)[C@H]2N(CCCCn3cc(-c4cccc(N)c4)nn3)C(=O)O[C@]12C [solithromycin] (10 µM) | 104% (inactive) |
| COC1=C[C@@H]2[C@@H]3Cc4ccc(OC)c(O)c4[C@]2(CCN3C)CC1=O [sinomenine] (10 µM) | 122% (inactive) |
| O=C1C(=C(O)/C=C/c2ccc(O)cc2)C(=O)[C@@](O)([C@@H]2O[C@H](CO)[C@@H](O)[C@H](O)[C@H]2O)C(=O)[C@H]1[C@@H]1O[C@H](CO)[C@@H](O)[C@H](O)[C@H]1O (10 µM) | 104% (inactive) |
